Screens as filed in PubChem.
Rows were chosen to be rich in hits. Some 31% of all compounds tested hit in one or more screens of this group.
CYP2C9 inh: human CYP2C9 inhibition; P11712; 96,000 compounds, 20% hits; inhibition, % at 5 µM; CYP2C9 Supersomes, luciferin-H conversion, luminescence;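 active = blocking of liver enzyme CYP2C9 beyond about 50% at 5 µM, limit read from the data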
CYP2C19 inh: inhibitors of human CYP2C19. P33261. CYP2C19 Supersomes, luciferin-H EGE luminescence, 30 min. inhibition, % at 5 µM. 96,000 compounds, 21% hits. AID 778;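 active = CYP2C19 inhibition above a set limit at 5 µM in the primary screen, cut at about 50% in these data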;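 also: plate controls were negative control wells for no effect and 2.5 mM tranylcypromine positive control for full effect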
CYP2C9 act: activators of human CYP2C9; P11712; recombinant CYP2C9, luciferin-H conversion, luminescence; stronger effect = higher value; factor 1 = untreated enzyme, 0 = blocked; activation factor at 5 µM; 96,000 compounds, 1.4% hits; AID 1024;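 active = activation factor of 2 or more for CYP2C9 at a 5 µM dose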;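 also: 0 = sulfaphenazole-blocked wells and 1 = vehicle-only wells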
CYP2C19 act: cytochrome P450 2C19 (human) activation; activation factor at 5 µM; AID 1025; recombinant CYP2C19, luciferin-H EGE luminescence; stronger effect = higher value; 0 = fully inhibited enzyme, 1 = untreated enzyme; P33261; 96,000 tested, under 10 active;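 active = activation factor of at least 2 at 5 µM in the primary screen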;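 also: 0 = wells with 2.5 mM tranylcypromine and 1 = vehicle-only wells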
PLAP activator: activators of human placental alkaline phosphatase | AID 696 | activation fold at 20 µM | P05187 | purified PLAP enzyme, luminescent substrate read-out; stronger effect = higher value | 96,000 compounds, 1.2% hits; in the data active = activation fold above about 2
Target sequence (P05187 whole entry, looked up): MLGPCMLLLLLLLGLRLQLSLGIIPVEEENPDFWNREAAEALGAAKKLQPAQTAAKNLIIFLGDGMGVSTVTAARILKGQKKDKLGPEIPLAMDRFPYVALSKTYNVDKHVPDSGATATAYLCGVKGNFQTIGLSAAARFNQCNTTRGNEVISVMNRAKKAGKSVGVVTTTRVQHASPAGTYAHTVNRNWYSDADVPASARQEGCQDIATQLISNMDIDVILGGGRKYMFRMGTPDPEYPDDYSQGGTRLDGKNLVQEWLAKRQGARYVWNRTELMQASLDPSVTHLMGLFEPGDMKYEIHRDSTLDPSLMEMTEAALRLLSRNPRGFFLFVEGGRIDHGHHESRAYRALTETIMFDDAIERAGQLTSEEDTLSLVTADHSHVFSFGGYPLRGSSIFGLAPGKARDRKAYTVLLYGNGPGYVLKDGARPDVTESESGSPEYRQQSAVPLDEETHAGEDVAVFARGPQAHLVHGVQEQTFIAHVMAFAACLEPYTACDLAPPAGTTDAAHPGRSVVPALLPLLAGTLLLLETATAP
Active calls of the source: *; x = not tested or not shown.

SMILES | CYP2C9 inh | CYP2C19 inh | CYP2C9 act | CYP2C19 act | PLAP activator
O=C(CSCc1cnn(-c2ccccc2)c1-n1cccc1)NCCN1CCOCC1 | 46.3 | 32.3 | 0.5 | 0.7 | 1.6
CCCC1=C(C(=O)OCC)C(/C=C/c2ccccc2)n2ncnc2N1 (stereo not drawn) | 51.6* | 91.0* | 0.5 | 0.1 | 0.8
O=C(Cn1c(=O)c2c(ncn2C2CCCC2)n(Cc2ccccc2)c1=O)N1CCc2ccccc21 | 12.7 | 11.2 | 0.9 | 0.9 | 1.8
CCCCNS(=O)(=O)c1ccc2nc(SCC(=O)c3ccccc3OC)[nH]c2c1 | 93.9* | 93.9* | 0.1 | 0.1 | 2.2*
O=c1c2cc(N3CCOCC3)ccc2[nH]c(=S)n1Cc1ccc(Cl)cc1 | 57.9* | 19.6 | 0.4 | 0.8 | 1.4
O=C(Cc1ccccc1)Nc1ccccc1CO | 0.3 | 20.2 | 1 | 0.8 | 0.9
c1ccc(-n2cnc3cc(NCc4ccncc4)ccc32)cc1 | 94.2* | 99.4* | 0.1 | 0 | 1.3
CCc1c(C)n2nc(C)cc2[nH]c1=O | -32.6 | -20.8 | 1.3 | 1.2 | 1.2
CCCn1c(-c2cccnc2Cl)nc2cc(Cl)c(Cl)cc21 | 56.3* | 38.8 | 0.4 | 0.6 | 1.2
O=C(COC(=O)c1ccc(S(=O)(=O)Nc2ccccc2)cc1)NCCN1C(=O)CSC1=O | 81.4* | 61.7* | 0.2 | 0.4 | 1.3
O=Cc1cn(-c2ccccc2)nc1-c1cc2cc(O)ccc2oc1=O | 80.8* | 5.8 | 0.2 | 0.9 | 1.2
C/C(=N\O)c1ccc2c3c([nH]c2c1)CCCC3 | 2.3 | 30.6 | 1 | 0.7 | 1.2
COc1ccc(OC)c(NC(=O)CCC(=O)Nc2nnc(C(F)(F)F)s2)c1 | 73.9* | 6.9 | 0.3 | 0.9 | 1.1
Cc1cccc(-c2noc(CN(C(=O)C(c3ccccc3)c3ccccc3)C(C)C)n2)c1 | 51.3* | 10.7 | 0.5 | 0.9 | 1.3
C=CCN(C(=O)c1cccc(S(=O)(=O)N2CCN(C)CC2)c1)c1nc(-c2ccccc2)cs1 | 76.7* | 79.4* | 0.2 | 0.2 | 1.7
O=S(=O)(NCc1ccncc1)c1ccc(S(=O)(=O)NCC2CCCO2)cc1 (stereo not drawn) | 88.8* | 56.5* | 0.1 | 0.4 | 0.8
O=C(CSc1nnc(-c2cccc(S(=O)(=O)N3CCCCC3)c2)o1)c1ccc[nH]1 | 33.9 | 17.9 | 0.7 | 0.8 | 1.2
CN(CCNC(=O)c1cccc(N2CCCC2=O)c1)Cc1ccccc1 | 20.5 | 17.9 | 0.8 | 0.8 | 1.4
O=C(CSc1nc2ccccc2c(=O)n1-c1ccccc1)N1CCCC1 | 51.0* | 33.8 | 0.5 | 0.7 | 1.4
CN(C)c1ccc(CNc2ccc3c(c2)ncn3C)cc1 | 1.8 | 69.8* | 1 | 0.3 | 1.7
OC(CCN1CCOCC1)(c1ccc(Cl)cc1)C1CCCCC1 (stereo not drawn) | 21.9 | 10.0 | 0.8 | 0.9 | 1.5
Cc1ccc2oc(=O)c3cnn(CC(=O)NC4CCCCC4C)c3c2c1 (stereo not drawn) | 3.0 | 10.1 | 1 | 0.9 | 1.2
COc1nc2ccc(C)cc2cc1-c1noc(-c2cccnc2)n1 | 30.3 | 1.2 | 0.7 | 1 | 1
COc1ccc(OC)c(S(=O)(=O)NCCO)c1 | -6.7 | -8.4 | 1.1 | 1.1 | 1.1
O=C(c1coc(=O)c(Br)c1)N1CCCc2ccccc21 | 26.4 | 8.0 | 0.7 | 0.9 | 1.2
SMILES | CYP2C9 inh | CYP2C19 inh | CYP2C9 act | CYP2C19 act | PLAP activator
O=C(OCCN1C(=O)c2ccccc2C1=O)C1CCN(S(=O)(=O)c2cccs2)CC1 | 96.6* | 85.9* | 0 | 0.1 | 1.3
S=C(c1ccc(-c2ccc(Cl)c(Cl)c2)o1)N1CCOCC1 | 88.8* | 87.5* | 0.1 | 0.1 | 1.3
COc1ccc(OC)c(C2CC(=O)N3CN(c4cccc(Cl)c4)CSC3=C2C#N)c1 (stereo not drawn) | 90.4* | 70.1* | 0.1 | 0.3 | 1
Cc1cccc(CC(=O)OCn2nnc3ccccc3c2=O)c1 | -9.7 | 32.7 | 1.1 | 0.7 | 1
O=C(NC1CCCCC1)C(c1ccco1)N(Cc1cccnc1)C(=O)C1COc2ccccc2O1 (stereo not drawn) | 75.5* | 84.2* | 0.2 | 0.2 | 1.4
CCOc1ccc(C2CC(c3ccc(CC)cc3)Nc3nc(N)nn32)cc1 (stereo not drawn) | 40.5 | -0.5 | 0.6 | 1 | 1.5
FC(F)(F)c1nnc(-c2ccccc2)nc1Sc1ccc(Cl)cc1 | 36.0 | 29.7 | 0.6 | 0.7 | 0.9
COCCn1c(SCC(=O)NCc2ccc3c(c2)OCO3)nnc1-c1c[nH]c2ccccc12 | 69.1* | 59.1* | 0.3 | 0.4 | 1.5
